Assay outcomes: PubChem BioAssay, National Center for Advancing Translational Sciences (NCATS)
ALOX12 inh: inhibitors of human 12S-lipoxygenase ALOX12 | purified 12hLO, xylenol orange hydroperoxide absorbance | actives 1.1% (n = 580,000) | Potency, µM (series often up to 108 µM), inactives show at the highest dose activity change, negative = inhibition, usual class: inhibitors; note: potency is the fitted concentration of half-maximal effect
Target sequence (P18054 whole entry, looked up): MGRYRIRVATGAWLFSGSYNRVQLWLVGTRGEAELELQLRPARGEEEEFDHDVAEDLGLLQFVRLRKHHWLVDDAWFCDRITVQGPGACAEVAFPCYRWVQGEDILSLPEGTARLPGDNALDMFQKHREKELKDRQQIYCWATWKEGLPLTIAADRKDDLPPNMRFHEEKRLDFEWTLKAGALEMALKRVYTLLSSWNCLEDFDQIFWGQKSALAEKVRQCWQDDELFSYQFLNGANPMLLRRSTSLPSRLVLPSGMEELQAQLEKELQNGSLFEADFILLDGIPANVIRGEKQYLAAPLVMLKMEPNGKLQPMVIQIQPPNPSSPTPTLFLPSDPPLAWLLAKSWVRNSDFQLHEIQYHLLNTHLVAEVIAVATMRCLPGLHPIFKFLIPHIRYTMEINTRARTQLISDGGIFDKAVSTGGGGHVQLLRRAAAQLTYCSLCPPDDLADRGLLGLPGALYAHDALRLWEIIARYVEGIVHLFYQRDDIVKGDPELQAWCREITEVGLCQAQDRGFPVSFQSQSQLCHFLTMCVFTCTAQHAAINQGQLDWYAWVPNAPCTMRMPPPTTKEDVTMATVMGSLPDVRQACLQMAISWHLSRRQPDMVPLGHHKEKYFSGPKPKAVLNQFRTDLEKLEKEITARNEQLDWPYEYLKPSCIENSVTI
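Purified human 12hLO (150 nM final) in 25 mM Hepes, 0.01% Triton X-100, pH 7.0 was preincubated 15 min at room temperature with compound. Then 40 uM arachidonic acid was added, 30 min. Hydroperoxide was read by Fe-XO absorbance ratio 573/405 nm.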
HT1080 IDH1KD tx: kills HT-1080 cells with IDH1 knockdown | HT-1080 IDH1 knockdown viability, ATP luminescence, 48 h | Potency, µM (doses to about 46.1 µM), without a hit: at the top dose activity, negative = toxicity, actives largely listed as cytotoxic | actives 2% (n = 360,000) | AID 686971;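 note: potency is the fitted concentration of half-maximal effect; 0% = DMSO wells and -100% = cell-free medium wells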
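Viability of IDH1-knockdown HT-1080 fibrosarcoma cells was assessed by CellTiter-Glo after 48 h at 37 °C with titrated compound; concentration-effect curves were classified by fit quality and response size.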
IL-1B inflam inh: inhibitors of inflammasome signaling (IL-1 beta secretion); actives 4.7% (n = 360,000); THP-1 LPS/ATP IL-1B secretion, AlphaLISA, 16 h; active compounds read low; activity change, % at 57.5 µM; in the data active = activity change below about -50%; inconclusive = mostly about -30% to -49%
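THP-1 cells pretreated 1 hr with compounds (up to 57.5 uM final), then stimulated with LPS (250 ng/mL final) plus ATP (1.25 mM final); secreted IL-1B measured by AlphaLISA after 16 hr, decreased signal indicating inhibition.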
DT40 TDP1 no CPT: qHTS for Inhibitors of human tyrosyl-DNA phosphodiesterase 1 (TDP1): qHTS in cells in absence of CPT | DT40 Tdp1-/- hTDP1 cells, no CPT, ATP luminescence, 48 h | Potency, µM (doses to about 46.2 µM), for the others: at the top dose activity change, negative = growth inhibition, usual class: inhibitors | actives 15% (n = 420,000); note: potency is the fitted concentration of half-maximal effect; nearly all actives have a fitted effect of over 55% in size
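Compound effects on proliferation are scored in DT40 Tdp1-/-;hTDP1 cells in the absence of CPT. ATP levels (CellTiter-Glo luminescence) are recorded after a ≥48 hr, 37 °C incubation.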
DT40 TDP1 CPT: growth inhibition of DT40 Tdp1-/-;hTDP1 cells with camptothecin (screen for TDP1 inhibitors); chicken DT40 Tdp1-/-;hTDP1 cells + 20 nM CPT, ATP luminescence, 48 h; Potency, µM (series often up to 46.2 µM), for inactives: top-dose activity change, negative = growth inhibition, most hits filed as inhibitors; actives 12% (n = 420,000); AID 686979; note: potency is the fitted concentration of half-maximal effect; nearly all actives have a fitted effect of over 55% in size
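Cell growth measured by CellTiter-Glo luminescence after a minimum 48 h, 37 C compound exposure with 20 nM CPT in Tdp1-knockout DT40 cells stably expressing hTDP1, seeded 400/well; qHTS titration format.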
HT1080NT lethal: kills 2HG-producing HT-1080-NT fibrosarcoma cells; HT-1080-NT fibrosarcoma viability, CellTiter-Glo ATP luminescence, 48 h; Potency, µM (doses to about 46.1 µM), inactives show at the highest dose activity, negative = less viability, actives largely listed as cytotoxic; actives 1.6% (n = 360,000); AID 686970;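 note: NT is the 2HG producing partner of a matched IDH1 knockdown line; potency is the fitted concentration of half-maximal effect; 0% = DMSO-treated cells and -100% = media-only wells without cells; nearly all actives have a fitted effect of over 55% in size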
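HT-1080-NT; 750 cells/well; 5% FBS RPMI; 48 h compound, 37 degrees C; CellTiter-Glo luminescence; curve fitting and curve-class assignment.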
Numbers without * were called inactive; i = inactive; ? = inconclusive; / = no result given; [ ] = remark or other dose. Many of the other results were omitted from the sample, so hits are more common in it than they were. Unless noted, calls come from the whole dose curve; as a rule, active = well fitted curve in the direction sought with a large enough effect; inconclusive = small, poorly fitted or top-dose-only effect, or another doubt; inactive = no such curve, though single readings can be large; an effect the other way counts as inactive or inconclusive. Unless noted, % is set by controls: 0 for no effect and ±100 for the full control effect.

SMILES | ALOX12 inh | HT1080 IDH1KD tx | IL-1B inflam inh | DT40 TDP1 no CPT | DT40 TDP1 CPT | HT1080NT lethal
Cc1ccc(Cc2nc3ccccc3nc2SCC(=O)N2CCN(c3ccc(F)cc3)CC2)cc1 | -12.2% | / | / | ? | ? | /
CCc1ccccc1NC(=S)NCC1CCN(c2ccc(OC)cc2)C1 (stereo not drawn) | ? | 2.3% | -7.5 | 20.6µM* | ? | ?
COc1cccc(N2CCN(C(=O)c3cc4c(s3)-c3c(C)cccc3OC4)CC2)c1 | 8.0% | / | / | 23.1µM* | ? | /
O=C(CCCc1cccs1)NCc1ccc(OCc2cccnc2)cc1 | 7.0% | / | / | / | / | /
O=C(Cc1ccc([N+](=O)[O-])cc1)Nc1ccc2oc(C3CC3)nc2c1 | -0.2% | / | / | / | / | /
CCOC(=O)/C=C/[C@@H](CCC(=O)OC)NC(=O)C(F)(F)F | -4.5% | / | / | / | / | /
O=C(O)C12CC3(Br)CC(Br)(CC(Br)(C3)C1)C2 | -18.1% | / | / | / | / | /
Cc1ccc(C(=O)OCC(=O)N2c3ccccc3NC(=O)C2(C)C)cc1S(=O)(=O)N1CCCCC1 | 10.9% | -19.0% | -19.2 | 14.6µM* | ? | -18.6%
CN1CCC[C@H]1CCNc1ccc2c(=O)c3ccccc3n(C)c2c1 | 11.0% | -1.8% | -71.6* | ? | ? | -4.4%
COc1cccc(NC(=S)NC(Cc2ccccc2)c2ccccc2)c1 (stereo not drawn) | 39.8µM* | -26.6% | -7.4 | 16.4µM* | ? | -19.4%
O=C(c1cccc(S(=O)(=O)NCc2ccccc2)c1)N1CCCC(C(F)(F)F)C1 (stereo not drawn) | -5.8% | -0.7% | -5.8 | ? | -25.3% | -10.0%
CCn1cnc2c1c(=O)n(CC(=O)NCc1ccccc1Cl)c(=O)n2Cc1ccccc1 | -20.0% | / | / | / | / | /
COc1ccc(C(=O)NC2CC2)cc1OC1CCN(Cc2ccccc2)CC1 | / | 8.0% | i | 5.3% | 2.5% | 0.7%
CCn1c(SCC(=O)N/N=C/c2ccc(OC)c(OC)c2)nc2ccccc21 | 18.2% | 2.2% | 6.5 | ? | ? | 7.0%
O=C(CN1CCN(S(=O)(=O)N2CCCCC2)CC1)Nc1ccc(Cl)c(Cl)c1 | -8.2% | ? | -76.7* | 23.1µM* | ? | -20.9%
O=C(O)c1ccc(N2CC3CC(C2)c2cccc(=O)n2C3)c(NC(=S)Nc2ccc(Br)cc2)c1 (stereo not drawn) | 39.8µM* | -14.9% | -0.5 | ? | ? | -11.3%
COc1cccc(CNC(=O)CN2C(=O)N(c3cccc(C)c3)S(=O)(=O)c3ccccc32)c1OC | -11.0% | / | / | / | / | /
CN(C)c1cccc(C(=O)NC2CCN(c3cnn(C)c(=O)c3)CC2)c1 | 49.6% | / | / | / | / | /
Cc1cccc(NC(=O)NCCCCc2ccccc2)c1 | -2.7% | 0.6% | -17.8 | -12.5% | -20.7% | 13.9%
CCc1ccc(-c2cc(C(F)(F)F)on2)cc1S(=O)(=O)Nc1cc(OC)c(OC)c(OC)c1 | -17.2% | / | / | / | / | /
Cc1cc(C)cc(NC(=O)c2ccc3ccccc3n2)c1 | -21.1% | / | / | / | / | /
Cc1ccc(CCC(=O)N2CCC(CO)(CN3CCCC3)CC2)cc1 | 1.6% | / | / | / | / | /
CCOC(=O)c1c(S(=O)(=O)N2CCCC(C(=O)N3CCN(c4ccc(F)cc4)CC3)C2)c(C)n(C)c1C (stereo not drawn) | -21.2% | / | / | ? | 23.1µM* | /
COc1ccc(C(=O)N/N=C/c2cc(Br)ccc2O)cc1OC | ? | ? | 123.5 | 3.26µM* | 2.31µM* | ?
Cc1ccc(NC(=O)C(Nc2cccc(C)c2)c2ccccc2)cc1 (stereo not drawn) | -20.8% | -15.6% | -14.8 | 18.4µM* | ? | -28.6%
SMILES | ALOX12 inh | HT1080 IDH1KD tx | IL-1B inflam inh | DT40 TDP1 no CPT | DT40 TDP1 CPT | HT1080NT lethal
COc1cc2nc(N3CCOCC3)nc(NC3CC3)c2cc1OC | / | 0.1% | / | 12.6µM* | 12.6µM* | 1.1%
CCOc1ccccc1NC(C)C(=O)NC(=O)NC1CCCCC1 (stereo not drawn) | 107.3% | -2.5% | 38.8 | -28.0% | 18.4µM* | 0.6%[9.24 µM]
Cc1cc(C)cc(N(CC(=O)Nc2ccc(-c3nc4ccc(C)cc4s3)cc2)S(C)(=O)=O)c1 | -16.8% | ? | -20.1 | 14.6µM* | 23.1µM* | ?
CC(C)(C)C(=O)O/N=C(\N)c1ccc([N+](=O)[O-])s1 | ? | -8.1% | 0.0 | 6.51µM* | 6.51µM* | ?
O=[N+]([O-])c1cc(S(=O)(=O)Nc2ccc(Cl)cc2)ccc1N/N=C/c1ccccc1 | 12.9% | / | / | / | / | /
COc1ccccc1C(=O)NCCc1csc(-c2ccc(C(F)(F)F)cc2)n1 | -23.6% | / | / | ? | ? | /
CCOc1ccc2nc(N(CCN(CC)CC)C(=O)/C=C/c3cccs3)sc2c1 | -18.1% | -20.2% | -96.7* | ? | ? | -27.6%
COc1ccc(CNC(=O)c2ccc(-c3ccc(F)c(F)c3)c3ccoc23)cc1OC | -23.6% | -24.9% | -12.1 | 14.6µM* | 20.6µM* | -23.5%
O=C(Oc1cccc2cccnc12)c1cccc([N+](=O)[O-])c1 | ? | ? | -98.8* | 0.731µM* | 0.92µM* | ?
Cc1cc(C)nc(SCNC(=O)c2ccccc2)n1 | 8.4% | 7.08µM* | 8.7 | 20.2% | -0.6% | 5.01µM*
COc1ccc(C2=NN3C(=O)c4ccccc4C3C2)cc1 (stereo not drawn) | 22.7% | / | / | / | / | /
CC12CC3(C)CC(C(=O)O)(C1)CC(C(=O)O)(C2)C3 | -10.1% | / | / | / | / | /
O=c1c2ccccc2[nH]c2ccc(O)cc12 | ? | -1.8% | -70.8* | -25.1% | 16.1% | 3.2%
CC(=O)c1cccc(NC(=O)Cn2c(N3CCCCC3)nc(C)c(C)c2=O)c1 | 11.8% | / | / | / | / | /
COc1ccc(CNC(=O)CCC(=O)N2CC3CCCN3c3ccccc32)c(OC)c1 (stereo not drawn) | -23.4% | / | / | 20.6µM* | 18.4µM* | /
CCN(CC)C(=O)CSc1nnc(-c2ccc(S(=O)(=O)N3CCCC3)cc2)o1 | -11.4% | 2.2% | 0.0 | -10.4% | -7.7% | 9.4%
O=C(c1cc2cc(F)ccc2[nH]1)N1CCCC(Nc2ccc(F)cc2)C1 (stereo not drawn) | -9.4% | ? | 0.9 | ? | 14.6µM* | -27.8%
COc1c2c(cc3c1C(CC(O)Cc1ccccc1)N(C)CC3)OCO2 (stereo not drawn) | 9.3% | -25.0% | -6.4 | 10.3µM* | ? | -18.6%
